Bioassay records (PubChem)
Giardia FBPA inh: qHTS Assay for Inhibitors of Fructose-1,6-bisphosphate Aldolase from Giardia Lamblia; purified Giardia FBPA; A8B2U2; Potency, µM (series often up to 59.6 µM), for inactives: at the highest dose activity, negative = inhibition, usual class: inhibitors; 290,000 compounds, 0.71% hits; also: potency is read from the fitted curve at half-maximal effect; % is scaled to controls: 0 for no effect and ±100 for the full control effect; nearly all actives have a fitted effect of over 55% in size
Target sequence (A8B2U2 whole entry, looked up): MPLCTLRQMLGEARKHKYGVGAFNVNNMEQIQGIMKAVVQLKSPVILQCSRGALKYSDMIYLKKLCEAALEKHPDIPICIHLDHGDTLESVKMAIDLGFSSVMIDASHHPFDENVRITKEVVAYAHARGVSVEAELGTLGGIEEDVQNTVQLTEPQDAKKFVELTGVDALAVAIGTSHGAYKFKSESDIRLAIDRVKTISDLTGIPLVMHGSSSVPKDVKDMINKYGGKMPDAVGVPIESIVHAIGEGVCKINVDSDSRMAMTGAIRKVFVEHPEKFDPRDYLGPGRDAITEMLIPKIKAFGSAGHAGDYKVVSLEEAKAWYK
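40 nM FBPA preincubated 10 min at RT with compound (up to 57.5 uM final), then substrate plus GAPDH/TPI/NAD/arsenate coupling and diaphorase/resazurin added. Fluorescence read after 20 min at RT, 525/598 nm.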
CHX counter: Cycloheximide Counterscreen for Small Molecule Inhibitors of Shiga Toxin. cell reporter, cycloheximide protein synthesis inhibition counterscreen. 300,000 compounds, 12% hits. max response, %; in the data active = max response mostly above about 13%, no sharp cut-off; inactive = mostly below about 14%; also: read at 38.3 µM for the half of the compounds with a filed dose; 0% is about no effect
Pf growth 48h: Primary qHTS for delayed death inhibitors of the malarial parasite plastid, 48 hour incubation. P. falciparum luciferase growth in erythrocytes, 48 h. Potency, µM (doses to about 28.7 µM), for the others: at the top dose activity change, negative = inhibition, hits mostly inhibitors. 310,000 compounds, 5.9% hits; also: potency is read from the fitted curve at half-maximal effect; % is scaled to controls: 0 for no effect and ±100 for the full control effect
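Erythrocytes infected with P. falciparum carrying an integrated firefly luciferase reporter (2% hematocrit, 0.1% parasitemia final) were exposed to compounds in RPMI 1640 with 0.5% Albumax at 37 C, 5% CO2. Growth inhibition was scored as reduced luminescence.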
Pf growth 96h: Primary qHTS for delayed death inhibitors of the malarial parasite plastid, 96 hour incubation; 320,000 compounds, 6.9% hits; P. falciparum luciferase reporter growth, 96 h; Potency, µM (top dose mostly 28.7 µM), without a hit: at the highest dose activity change, negative = inhibition, actives largely listed as inhibitors; also: potency is read from the fitted curve at half-maximal effect; % is scaled to controls: 0 for no effect and ±100 for the full control effect
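Readout is luminescence from an integrated firefly luciferase in P. falciparum. Red cells, 2% hematocrit and 0.05% parasitemia final, were cultured with compound through two parasite generations (96 hours) at 37 C, 5% CO2.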
NS1 inh: qHTS Assay for Inhibitors of Influenza NS1 Protein Function | Potency, µM (series often up to 46.1 µM), for the others: at the highest dose activity, positive = more growth | 270,000 compounds, 0.4% hits | AID 2326, 2010; calls by dose curve; also: potency is read from the fitted curve at half-maximal effect; actives are rising curves; nearly all actives have a fitted effect of over 50% in size
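OD600 was taken as the measure of yeast growth restored by compound in an NS1-expressing S. cerevisiae strain. Cells had been washed out of glucose medium and diluted 1:100 into galactose -URA medium, pH 6.0.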
Shiga inhibitor: A qHTS for Small Molecule Inhibitors of Shiga Toxin. Vero cells, Shiga toxin protein synthesis inhibition reporter. inhibition, % at 38.7 µM. 290,000 compounds, 9.2% hits. AID 2315, 2010; in the data active = inhibition mostly above about 28%, no sharp cut-off; inactive = mostly below about 43%; also: 0% is about no effect
Active calls of the source: *; [ ] = dose if it differs, or a comment. Most compounds without a hit are left out; they make up all but 21% or so of the library. Unless noted, calls follow the shape of the dose curve; as a rule, active = well fitted curve in the direction sought with a large enough effect; inconclusive = small, poorly fitted or top-dose-only effect, or another doubt; inactive = no such curve, though single readings can be large; an effect the other way counts as inactive or inconclusive.

For O=C(COC(=O)c1ccccc1Br)NCCc1ccc(F)cc1 the results were Giardia FBPA inh 1%, CHX counter 31*, Pf growth 48h 15%, Pf growth 96h 17%, NS1 inh -1% and Shiga inhibitor -9.
`O=C(Nc1ccccn1)c1ccc(S(=O)(=O)N2CCCCCC2)cc1` gave Pf growth 48h 13% and Pf growth 96h 62%.
Cc1cc(C)c(S(=O)(=O)/N=C2/C=C(SCC(=O)O)C(=O)c3ccccc32)cc1C was read as Giardia FBPA inh 16µM*, CHX counter 4, Pf growth 48h 12µM*, Pf growth 96h 10% and Shiga inhibitor 8.
COc1cccc(CNC(=O)CN2C(=O)COc3ccc(S(=O)(=O)N4CCC(C)CC4)cc32)c1 was read as Giardia FBPA inh 3%, CHX counter 11, Pf growth 48h 0%, Pf growth 96h -8%, NS1 inh 0% and Shiga inhibitor -12.
Screening C=CCn1c(=NC(=O)C2COc3ccccc3O2)sc2cccc(OC)c21 (configuration not stated) returned Giardia FBPA inh 3%, CHX counter -2, Pf growth 48h 7.4µM*, Pf growth 96h 1.2µM*, NS1 inh 1% and Shiga inhibitor 22.
`CC1Oc2ccccc2N(CC(=O)N2CCCc3ccccc32)C1=O` (configuration not stated) gave Giardia FBPA inh -1%, CHX counter 8, Pf growth 48h -21%, Pf growth 96h 9.3µM*, NS1 inh -11% and Shiga inhibitor -4.
Screening Nc1nonc1C(=O)NCCNS(=O)(=O)c1ccc(F)cc1 returned Giardia FBPA inh -3%, CHX counter -2, Pf growth 48h 15%, Pf growth 96h 2.9µM*, NS1 inh 2% and Shiga inhibitor -12.
Screening Cc1cccc(NC(=O)c2nc[nH]c2C(=O)N[C@@H](CCCCNC(=O)OC(C)(C)C)C(=O)OC(C)(C)C)c1 returned Giardia FBPA inh inconclusive, CHX counter -3, Pf growth 48h 4.7µM*, Pf growth 96h 6.6µM*, NS1 inh inconclusive and Shiga inhibitor -6.
Screening CC(C)CN1C(=O)C(=Nc2cccnc2)c2ccccc21 returned Giardia FBPA inh -15%, CHX counter -2, Pf growth 48h 0%, Pf growth 96h 20%, NS1 inh -6% and Shiga inhibitor -5.
Screening Clc1cc2cccnc2c2ncccc12 returned Pf growth 48h 12µM* and Pf growth 96h 12µM*.
Screening CC1CCN(S(=O)(=O)c2ccc(NC(=O)C3CCN(C(=O)c4ccco4)CC3)cc2)CC1 returned Giardia FBPA inh 2%, CHX counter 8, Pf growth 48h inconclusive, Pf growth 96h -1%, NS1 inh -16% and Shiga inhibitor 47.
Cc1cc(C(=O)Nc2ccccc2)nn1C(C)(C)C was read as Giardia FBPA inh -5%, CHX counter 43*, Pf growth 48h 207%, Pf growth 96h 315%, NS1 inh -38% and Shiga inhibitor 67*.
Screening COc1ccccc1NC(=O)c1cc(S(=O)(=O)NCc2ccccc2)ccc1F returned Giardia FBPA inh 2%, CHX counter -1, Pf growth 48h inconclusive, Pf growth 96h 5.2µM* and Shiga inhibitor -7.
`Clc1ccc(-c2nc3sccn3c2/C=N/OCc2ccc(Cl)c(Cl)c2)cc1` gave Giardia FBPA inh 2%, CHX counter 11 and Shiga inhibitor 23.
Screening c1ccc(-n2nnc(-c3cccnc3)n2)cc1 returned Giardia FBPA inh 5%, CHX counter 41*, Pf growth 48h 183%, Pf growth 96h 162%, NS1 inh -7% and Shiga inhibitor 44*.
`C=CCOc1ccc(C(=O)NC2CCCCC2)cc1` gave Giardia FBPA inh 0%, CHX counter 21*, Pf growth 48h 125%, NS1 inh -58% and Shiga inhibitor 111*.
For CC(c1nnc(SCC(=O)Nc2cc([N+](=O)[O-])ccc2F)n1Cc1ccccc1)N(C)C (configuration not stated) the results were Giardia FBPA inh 2%, CHX counter -4, Pf growth 48h 8.3µM*, Pf growth 96h 5.2µM*, NS1 inh inconclusive and Shiga inhibitor -7.
Screening COc1ccc([C@@H]2[C@@H]3C(=O)N(C(C)(C)C)C(=O)[C@@H]3[C@]3(C)C(=O)N(c4cccc(Cl)c4)C(=O)N23)cc1 returned Pf growth 48h inconclusive and Pf growth 96h -24%.
Screening CC(C)c1ccc(S(=O)(=O)N2CCN(C(=O)n3ccnc3)CC2)cc1 returned Pf growth 48h inconclusive and Pf growth 96h 5.2µM*.
For O=C(Nc1nc2ccccc2[nH]1)c1ccc(Br)o1 the results were Giardia FBPA inh inconclusive, CHX counter 47*, Pf growth 48h inactive, Pf growth 96h 256%, NS1 inh -38% and Shiga inhibitor 83*.
Screening O=C(NCCCn1ccnc1)c1cc(-c2ccncc2)nc2ccccc12 returned Giardia FBPA inh 6%, CHX counter -13, Pf growth 48h -21%, Pf growth 96h -3% and Shiga inhibitor 15.
Screening CCCCn1c(=O)[nH]c(=O)c2c1nc(-c1ccc(-c3ccccc3)cc1)n2C returned Giardia FBPA inh -6%, CHX counter -1, Pf growth 48h -8%, Pf growth 96h -10%, NS1 inh 11% and Shiga inhibitor -2.
For COc1ccc(NC(=O)CSc2nc(C)c3c(c2C#N)CCCC3)cc1 the results were CHX counter 2, Pf growth 48h -9%, Pf growth 96h 32%, NS1 inh -14% and Shiga inhibitor -25.
Screening Cc1ccc(C(=O)CCC(=O)NNC(=O)c2ccccc2O)cc1 returned Pf growth 48h inconclusive and Pf growth 96h -10%.
CCOC(=O)c1sc(=NC(=O)c2ccc(C)cc2)n(C)c1C was read as Giardia FBPA inh 1%, CHX counter 52*, Pf growth 48h 283%, Pf growth 96h 247% and Shiga inhibitor 71*.
For Cc1coc2cc3oc(=O)c(CC(=O)N[C@@H](CC(C)C)C(=O)O)c(C)c3cc12 the results were Giardia FBPA inh 3%, CHX counter -4, Pf growth 48h 36%, Pf growth 96h 18%, NS1 inh 4% and Shiga inhibitor -3.
c1ccc(CN2CCC(=NNc3nc4ccccc4[nH]3)CC2)cc1 was read as Giardia FBPA inh -10%, CHX counter 33*, Pf growth 48h -2%, Pf growth 96h inconclusive and Shiga inhibitor 31.
CC1(C)C2CCC1(CS(=O)(=O)N1CCN(c3ccc(F)cc3)CC1)C(=O)C2 (configuration not stated) was read as Giardia FBPA inh 0%, CHX counter -3, Pf growth 48h -17%, Pf growth 96h -52%, NS1 inh 7% and Shiga inhibitor -3.
For CCN1CCN(C(CNS(=O)(=O)c2ccccc2)c2cccnc2)CC1 (configuration not stated) the results were CHX counter -1, Pf growth 48h 6%, Pf growth 96h 29%, NS1 inh 2% and Shiga inhibitor -9.
